Assay results reported in paper PMC6212790, “How bacterial xenogeneic silencer rok distinguishes foreign from self DNA in its resident genome”.
Over roughly 33,000 sequences, “e-score” has its median near -0.038; the highest 2% begin near 0.33. Only a selection was taken, and the highest values are over-represented in it overall.

Target: T1, GST-Rok-C97-191 (Bacillus subtilis subsp. subtilis str. …, UniProt O34857 97-191)
T1 sequence: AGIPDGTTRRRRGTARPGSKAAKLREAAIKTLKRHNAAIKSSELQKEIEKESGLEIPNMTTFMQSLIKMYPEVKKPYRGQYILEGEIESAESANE
Test: protein binding microarray; Rok is a gene silencer of Bacillus subtilis; high values mean tight binding
Details: protein: recombinant; tags: GST (pTH5325, pDEST15-Magic modified); dsDNA, one strand shown
Summary of the method: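 Every oligonucleotide joins a 25-mer constant primer to a 35-mer variable part drawn from a de Bruijn sequence of order 10, so each non-palindromic 8-mer appears at least 32 times and each palindromic 8-mer 16 times. The preference for every 8-mer is reported as a unitless, rank-based enrichment score (E-score). This score spans 0.5 for the most favored 8-mer to −0.5 for the most disfavored.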

**Q.** GGAATCTA was tested. Which binding signal did it give?
**A.** 0.339 E-score

**Q.** TCACTAAA was tested. Which binding signal did it give?
**A.** 0.164 E-score

**Q.** ACAACGAG was tested. Which binding signal did it give?
**A.** -0.0859 E-score

**Q.** How did the binding signal turn out when ATAGTAGA was run?
**A.** 0.355 E-score

**Q.** Which binding signal does the source give for TCCGAGCA here?
**A.** 0.113 E-score

**Q.** For AACTAGGT, which binding signal is on record?
**A.** 0.318 E-score

**Q.** With CACTACCC as the sequence, how does the binding signal read?
**A.** -0.0292 E-score

**Q.** With AGTCGAGC as the sequence, how does the binding signal read?
**A.** -0.0631 E-score

**Q.** For ATTTACTG, which binding signal is on record?
**A.** 0.319 E-score

**Q.** How did the binding signal turn out when GGCGGCGA was run?
**A.** -0.142 E-score

**Q.** How did the binding signal turn out when ACTAATGC was run?
**A.** 0.262 E-score

**Q.** Which binding signal does the source give for GGTATAAA here?
**A.** 0.352 E-score

**Q.** For CTTGAAGA, which binding signal is on record?
**A.** -0.0244 E-score

**Q.** CACATGTA was tested. Which binding signal did it give?
**A.** 0.162 E-score

**Q.** Which binding signal does the source give for AATTTCTC here?
**A.** 0.198 E-score

**Q.** With CCTCTTAA as the sequence, how does the binding signal read?
**A.** -0.103 E-score

**Q.** Which binding signal does the source give for CCTACTAC here?
**A.** 0.343 E-score

**Q.** How did the binding signal turn out when AATACTAT was run?
**A.** 0.35 E-score

**Q.** For CACTTGGC, which binding signal is on record?
**A.** -0.143 E-score

**Q.** How did the binding signal turn out when AATGTACC was run?
**A.** 0.373 E-score

**Q.** For GAATTCAC, which binding signal is on record?
**A.** 0.074 E-score

**Q.** How did the binding signal turn out when ACCAGACG was run?
**A.** -0.153 E-score

**Q.** With CAGACTAA as the sequence, how does the binding signal read?
**A.** -0.0795 E-score

**Q.** With CGTACAAA as the sequence, how does the binding signal read?
**A.** 0.236 E-score

**Q.** How did the binding signal turn out when CATGTTAC was run?
**A.** 0.15 E-score

**Q.** TATATATA was tested. Which binding signal did it give?
**A.** 0.454 E-score

**Q.** How did the binding signal turn out when CCTAATTC was run?
**A.** 0.115 E-score

**Q.** With ACAGATTA as the sequence, how does the binding signal read?
**A.** 0.0434 E-score

**Q.** For AATAGTTC, which binding signal is on record?
**A.** 0.343 E-score

**Q.** GATAGCAA was tested. Which binding signal did it give?
**A.** 0.137 E-score

**Q.** How did the binding signal turn out when AGAACTAA was run?
**A.** 0.259 E-score

**Q.** With TCTGGGAA as the sequence, how does the binding signal read?
**A.** 0.0446 E-score

**Q.** For CAATGGGC, which binding signal is on record?
**A.** -0.197 E-score

**Q.** For GTAAACAA, which binding signal is on record?
**A.** -0.0801 E-score

**Q.** CATGGTAG was tested. Which binding signal did it give?
**A.** 0.188 E-score

**Q.** With CAACGGCA as the sequence, how does the binding signal read?
**A.** -0.159 E-score

**Q.** Which binding signal does the source give for CTCTATGC here?
**A.** -0.0298 E-score

**Q.** Which binding signal does the source give for ATGATATA here?
**A.** 0.386 E-score

**Q.** Which binding signal does the source give for AATTACAA here?
**A.** 0.251 E-score

**Q.** With AACTATAG as the sequence, how does the binding signal read?
**A.** 0.327 E-score

**Q.** Which binding signal does the source give for AGTACAAT here?
**A.** 0.269 E-score

**Q.** For ATATAATG, which binding signal is on record?
**A.** 0.3 E-score

**Q.** AAAGATTA was tested. Which binding signal did it give?
**A.** 0.212 E-score

**Q.** GAAATTAC was tested. Which binding signal did it give?
**A.** 0.359 E-score

**Q.** For GAATCTAC, which binding signal is on record?
**A.** 0.423 E-score

**Q.** How did the binding signal turn out when CCTACTTC was run?
**A.** 0.0914 E-score

**Q.** How did the binding signal turn out when CGTTTCAG was run?
**A.** -0.0327 E-score

**Q.** For AGAGTAGC, which binding signal is on record?
**A.** 0.0737 E-score

**Q.** ATTGTCCG was tested. Which binding signal did it give?
**A.** -0.0512 E-score

**Q.** Which binding signal does the source give for CCAGTACA here?
**A.** 0.0219 E-score

**Q.** AAGGCGAT was tested. Which binding signal did it give?
**A.** -0.0931 E-score

**Q.** How did the binding signal turn out when ACGGTAGT was run?
**A.** 0.408 E-score

**Q.** Which binding signal does the source give for CGTAACAG here?
**A.** 0.131 E-score

**Q.** Which binding signal does the source give for GGAAACCA here?
**A.** -0.105 E-score

**Q.** How did the binding signal turn out when AGGTATAC was run?
**A.** 0.19 E-score

**Q.** With CTACTAAC as the sequence, how does the binding signal read?
**A.** 0.223 E-score

**Q.** How did the binding signal turn out when AATTACAT was run?
**A.** 0.339 E-score

**Q.** How did the binding signal turn out when AAAGTAGC was run?
**A.** 0.261 E-score

**Q.** With ACTAAAAT as the sequence, how does the binding signal read?
**A.** 0.397 E-score

**Q.** With TAAAACAA as the sequence, how does the binding signal read?
**A.** 0.0349 E-score

**Q.** Which binding signal does the source give for CCTAGTAA here?
**A.** 0.145 E-score

**Q.** AAGTACAA was tested. Which binding signal did it give?
**A.** 0.349 E-score

**Q.** How did the binding signal turn out when AACTAATA was run?
**A.** 0.288 E-score

**Q.** With GAACATAA as the sequence, how does the binding signal read?
**A.** 0.144 E-score

**Q.** Which binding signal does the source give for ATTAATTA here?
**A.** 0.391 E-score

**Q.** How did the binding signal turn out when GATAAGTA was run?
**A.** 0.238 E-score

**Q.** With AAGGTCTA as the sequence, how does the binding signal read?
**A.** -0.133 E-score

**Q.** With AGTGTAGG as the sequence, how does the binding signal read?
**A.** 0.0625 E-score

**Q.** For AGTCCAAT, which binding signal is on record?
**A.** -0.0629 E-score

**Q.** How did the binding signal turn out when GTATTGTA was run?
**A.** 0.212 E-score

**Q.** ATTCGCGG was tested. Which binding signal did it give?
**A.** -0.0504 E-score

**Q.** With TAACTCCA as the sequence, how does the binding signal read?
**A.** 0.0761 E-score

**Q.** Which binding signal does the source give for CGCTGCAA here?
**A.** -0.0879 E-score

**Q.** With ACCGCAAG as the sequence, how does the binding signal read?
**A.** -0.109 E-score

**Q.** With CATAGTTA as the sequence, how does the binding signal read?
**A.** 0.275 E-score

**Q.** Which binding signal does the source give for AGTTGAGA here?
**A.** 0.111 E-score

**Q.** For AACTATTA, which binding signal is on record?
**A.** 0.444 E-score

**Q.** With CGCCACCG as the sequence, how does the binding signal read?
**A.** -0.0411 E-score

**Q.** For GCTAATAA, which binding signal is on record?
**A.** 0.212 E-score

**Q.** CGGTCGTA was tested. Which binding signal did it give?
**A.** 0.261 E-score

**Q.** How did the binding signal turn out when ATAGTAGC was run?
**A.** 0.378 E-score

**Q.** With AAATTCTT as the sequence, how does the binding signal read?
**A.** 0.105 E-score

**Q.** AATTTAGT was tested. Which binding signal did it give?
**A.** 0.165 E-score

**Q.** Which binding signal does the source give for GAAACTAA here?
**A.** 0.313 E-score

**Q.** How did the binding signal turn out when CAAATGGC was run?
**A.** 0.0931 E-score

**Q.** With CGTTATCA as the sequence, how does the binding signal read?
**A.** 0.165 E-score
